From PubChem BioAssay AID1345085 (National Center for Advancing Translational Sciences (NCATS), 2018) come the findings set out here.

Molecules are shown by their SMILES. Inconclusive results are not listed. A number with no mark means an inactive call. Active and inactive are the calls of the source. Calls come from the whole dose curve; as a rule, active = well fitted cell-killing curve with a large enough effect; inconclusive = small, poorly fitted or top-dose-only effect, or effect the other way; inactive = no such curve, though single readings can be large or run the other way.
% is set by controls: 0 for no effect and ±100 for the full control effect; potency is the fitted concentration of half-maximal effect.

The test has as its system Jar. Put plainly: Confirmatory qHTS for gynecologic anti-cancer compounds from libraries of approved drugs and bioactive compounds. Note: nearly all actives have a fitted effect of over 55% in size. The conditions noted are these: gynecologic cancer cell panel viability, ATPlite luminescence, 48 h; series mostly up to 57.6 µM; activity change, negative = viability loss: at the top concentration. Put shortly: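 Seeding 1,000 cells per well preceded overnight (16 h) attachment, after which 48 h drug treatment across 57.5 uM–0.977 nM (11 points) was applied. Remaining cellular ATP, detected by ATPlite luminescence, defined IC50.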
Regarding `Cc1cc(SCc2sc(-c3ccc(C(F)(F)F)cc3)nc2C)ccc1OCC(=O)O`, the “activity change, negative = viability loss” value was -6.35%.
For the compound `COc1ccccc1N1CCN(CC(O)COc2cccc3ccccc23)CC1` (centres undefined), the “activity change, negative = viability loss” value is -22.6%.
On to `O=C(/C=C/c1cccc(S(=O)(=O)Nc2ccccc2)c1)NO`, for which the Potency was 0.943 µM (active).
On the same count and under the same terms, as for `Cc1cc(C(=O)N2CCN(c3cccc(Cl)c3)CC2)n(-c2ccccc2)n1`, the figure is 1.72 µM (active).
The same measure, in the same setting: as for `Cc1ccc(C(N)=O)cc1Nc1nccc(-c2cn(C(C)C)c3cnccc23)n1`, the figure is 6.85 µM (active).
The same measure, in the same setting: to `Cc1nc(N)ncc1-c1nc(N2CCOCC2)c2sc(C(C)(C)O)cc2n1` belongs 7.69 µM (active); to `CC1=C(/C=C/C(C)=C/C=C/C(C)=C/C(=O)Nc2ccc(O)cc2)C(C)(C)CCC1`, 21.7 µM (active).
On to `COc1ccc(OC)c(-c2nnc3ccc(-c4ccc(OC)c(O[C@@H]5CCOC5)c4)nn23)c1`, for which the Potency is 12.2 µM (active).
In the case of `CCN(CC)CCNC(=O)c1c(C)[nH]c(/C=C2\C(=O)Nc3ccc(F)cc32)c1C`, the Potency was 25.1 µM (active).
Turning to `COc1c(C)c2c(c(O)c1C/C=C(\C)CCC(=O)OCCN1CCOCC1)C(=O)OC2`, the “activity change, negative = viability loss” value is -6.9%.
With `CN(C)CCC(CSc1ccccc1)Nc1ccc(S(=O)(=O)NC(=O)c2ccc(N3CCN(Cc4ccccc4-c4ccc(Cl)cc4)CC3)cc2)cc1[N+](=O)[O-]` (centres undefined), the Potency was 8.63 µM (active).
With `O=c1c(-c2ccc(O)cc2)coc2cc(O)cc(O)c12`, the “activity change, negative = viability loss” value is -2.15%.
Same read-out and setting: to `O=c1[nH]c(=O)n([C@H]2C[C@H](O)[C@@H](CO)O2)cc1C(F)(F)F` belongs -21%.
As for `CCCCc1oc2ccccc2c1C(=O)c1cc(I)c(OCCN(CC)CC)c(I)c1`, the Potency is 79.4 µM (active).
